Data taken from PubChem BioAssay AID720504 (National Center for Advancing Translational Sciences (NCATS), 2013).
Out of some 360,000 compounds screened, about 10,000 (2.8%) were called active. Not shown: some 4% with an inconclusive outcome. Calls come from the whole dose curve; as a rule, active = well fitted inhibition curve with a large enough effect; inconclusive = small, poorly fitted or top-dose-only effect; inactive = flat fitted curve, though single readings scatter. The entries come from a sample that favours actives as a whole.

What follows are compounds tested against Serine/threonine-protein kinase PLK1 (Homo sapiens) (UniProt P53350) (assay: qHTS for Inhibitors of PLK1-PDB (polo-like kinase 1 - polo-box domain): Primary Screen). Details: Plk1 PBD binding of FITC phosphopeptide, fluorescence polarization.
Description: The polo-like kinase 1 (Plk1) is a member of a conserved subfamily of serine / threonine protein kinases that plays a pivotal roles in cell proliferation. It has a C-terminal non-catalytic region called the polo-box domain (PBD) that plays a crucial role in the subcellular localization of the Plk1. […] Furthermore, depletion of the overexpressed Plk1 by RNAi efficiently induces apoptotic cell death in cancer and reduces tumor growth in mouse xenograft models. Thus, targeting Plk1 is an appealing strategy for anti-cancer therapy. Therefore, this project aimed to screen the Molecular Libraries Small Molecule Repository (MLSMR) using a novel approach to find inhibitors that target the Plk1 PBD instead of the conventional N-terminal catalytic domain. This project employed a fluorescence polarization (FP) assay using a FITC-conjugated phospho-9-mer (p-9-mer) peptide and purified human Plk1 PBD protein. The identified small molecule inhibitors of Plk1 PBD can then further be developed into useful tools for biomedical and clinical research that complements or replaces current relevant disease therapy. NIH Chemical Genomics Center [NCGC] NIH Molecular Libraries Probe Centers Network [MLPCN] MLPCN Grant: MH100728 Assay Submitter (PI): Kyung Lee, NCI
Four microliter of 25 nM FITC-p-9-mer + 60 nM Plk1 PBD in buffer solution (final concentrations 25 nM and 60 nM respectively) or 4 uL of 25 nM FITC-p-9-mer (final concentration 25 nM) in buffer will be dispensed into a 1,536 Greiner medium-binding black solid plate. Small molecules at final concentrations of 18 nM to 57 uM and positive control phospho-9-mer (sequence: Ac-PPLHSpTAI-NH2) at final concentrations 26 nM to 57 uM and phospho-13-mer (sequence: Ac-[…]pTAI-NH2) at final concentrations of 1 nM to 2.3 uM will be pin-transferred (23 nL) to the plate via a Kalypsys pin-tool robotics equipped with a 1,536-pin array. The reaction plate will be centrifuged for 1 min at 1000 rpm and incubated at room temperature for 10 min. The FITC fluorescence signals will be read using the PerkinElmer ViewLux plate reader at 480 / 20 nm excitation and 540 / 20 nm S and P polarization emission wavelengths. Reagent bottles will be kept submerged into 4 °C recirculating chiller bath and all liquid lines will be covered with aluminum foil to minimize degradation. Library plates will be screened starting from the lowest to the highest concentrations to minimize compound carryover. Vehicle only plates, with DMSO being pin-transferred instead of compound solutions, will be included regularly throughout the screen to record any systematic shifts in assay signal.
% is set by controls: 0 for no effect and ±100 for the full control effect; potency is the fitted concentration of half-maximal effect.
Note: nearly all actives have a fitted effect of over 65% in size.
Throughout, for Max response, negative = inhibition: series mostly up to about 57 µM.

Sequence of Serine/threonine-protein kinase PLK1 (Homo sapiens) (P53350 whole entry, looked up, the tested form may be a part): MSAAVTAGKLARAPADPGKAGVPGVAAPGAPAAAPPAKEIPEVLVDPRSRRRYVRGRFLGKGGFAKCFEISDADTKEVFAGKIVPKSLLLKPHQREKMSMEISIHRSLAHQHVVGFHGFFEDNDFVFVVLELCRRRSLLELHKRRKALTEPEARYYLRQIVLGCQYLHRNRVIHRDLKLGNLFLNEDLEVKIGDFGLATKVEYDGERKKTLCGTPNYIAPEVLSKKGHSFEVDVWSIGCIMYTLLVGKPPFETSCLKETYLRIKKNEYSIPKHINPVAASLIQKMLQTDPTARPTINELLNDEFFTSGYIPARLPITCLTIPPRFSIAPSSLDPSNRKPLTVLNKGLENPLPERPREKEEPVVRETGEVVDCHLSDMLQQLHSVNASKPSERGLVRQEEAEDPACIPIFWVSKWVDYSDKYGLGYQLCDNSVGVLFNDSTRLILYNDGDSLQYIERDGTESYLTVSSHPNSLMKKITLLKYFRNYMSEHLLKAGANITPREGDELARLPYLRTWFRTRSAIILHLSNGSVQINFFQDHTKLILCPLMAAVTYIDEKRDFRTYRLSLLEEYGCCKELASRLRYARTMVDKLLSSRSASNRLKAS

Potency, active:
O=C(Cc1ccc(-c2ccccc2)cc1)NC(c1ccccc1)c1ccccc1 21.2 µM, CCOc1ccc(OCC)c(NC(=O)CN(C)S(=O)(=O)c2cccc3nsnc23)c1 29.9 µM, Cc1ccc(CSCC2Nc3ccc(C(=O)N4CCN(c5ccc(F)cc5)CC4)cc3NC2=O)cc1 (stereo not drawn) 8.44 µM, Cc1ccc(NC(=O)C(=O)NCC2CCN(C(=O)c3cccc([N+](=O)[O-])c3)CC2)cc1 29.9 µM, COc1cccc(-c2cc(C(=O)N/N=C/c3ccc(OC)c(COC(C)=O)c3)c3ccccc3n2)c1 29.9 µM, Cc1ccc(C(=O)NCC(=O)NCc2cc(=O)n(C)c(=O)n2C)cc1 26.7 µM, COc1ccc(OC)c(CNC(=O)Cn2nc(C)c3c(C)n(-c4ccc(C)cc4)nc3c2=O)c1 26.7 µM, Cc1nn(-c2ccccc2)c2c1C(c1ccc(F)cc1)C(C#N)=C(N)O2 (stereo not drawn) 23.8 µM, Cc1ccc(S(=O)(=O)N2[C@@H](c3ccc(Br)cc3)C(C(=O)O)=C[C@H]2CC2CCCC2)cc1 23.8 µM, O=c1cc(CO)oc(C(Nc2cccc(C(F)(F)F)c2)c2ccccn2)c1O (stereo not drawn) 26.7 µM, COC(=O)c1cccc(-n2[nH]nnc2=S)c1 23.8 µM

Max response, negative = inhibition, inactive:
CC(=O)c1cccc(NC(=O)C2COc3ccccc3O2)c1 (stereo not drawn) 2.4%, CCC(c1nnnn1-c1ccc2c(c1)OCCO2)N1CCN(c2ccc(C(F)(F)F)cn2)CC1 (stereo not drawn) 3.69%, CCCCCCNC(=O)O[C@]12C[C@@H](C(=O)OC)[C@@H](C(=O)OC)C[C@@]1(O)CN(S(=O)(=O)c1ccc(C)cc1)C2 -1.62%, C[C@H]1CN([C@@H](C)CO)C(=O)CCCn2nncc2CO[C@@H]1CN(C)S(=O)(=O)c1cccc(C#N)c1 -7.11%, CCNC(=O)C1CCCN(C(=O)c2cc(F)ccc2C)CC1 (stereo not drawn) -1.52%, Cc1cc(C)c2cc(C#N)c(N3CCNCC3)nc2c1 -8.16%, CN1CCN(CCCCOc2ccccc2-c2ccccc2)CC1 -11.3%, Cc1ccc(F)c(S(=O)(=O)NC(=O)C2(C)CCN2C(=O)CCc2cccs2)c1 (stereo not drawn) -3.35%, COc1ccc(C2CC(c3cccc(OC)c3)=NN2c2ccc(S(N)(=O)=O)cc2)cc1 (stereo not drawn) -4.37%, NS(=O)(=O)c1ccc(NC(=O)/C=C/c2ccccc2Cl)cc1 2.86%, O=C(C1CC(=O)N(C2CCCCC2)C1)N1CCN(c2ccccc2)CC1 (stereo not drawn) -15.5%, COc1ccccc1C1C(C#N)=C(N)Oc2c1c(-c1ccccc1)nn2-c1ccccc1 (stereo not drawn) -0.276%, O=C(NCc1ccccc1)C(c1ccc(F)cc1)N1CCN(C(=O)C2CCCO2)CC1 (stereo not drawn) 1.19%, CC(=O)c1cccc(-c2cnc3c(NC=O)cc(-c4ccc(N5CCN(C)CC5)cc4)cn23)c1 2.15%, CS(=O)(=O)c1ccc2c(c1)SC1=NC(=O)/C(=C/c3ccco3)C(=N)N12 -3.25%, CCOC(=O)c1sc(=NC(=O)c2ccc(Br)cc2)n(C)c1C -3.76%, COC(=O)[C@]12CCCCC=C1N(CCC1=CCCCC1)C(=O)[C@H](CC(=O)N1CCSCC1)C2 -4.1%, Cc1ccc(-c2ccc(CN3C(C)C(=O)N(Cc4cn(CCC5OCCCO5)nn4)CCS3(=O)=O)cc2)cc1 (stereo not drawn) -2.81%, COc1ccc(-n2nc(C(=O)NCC(=O)N3CCCCCC3)c3ccccc3c2=O)cc1Cl 4.93%, CN1CCN(c2nc3c(c(=O)[nH]c(=O)n3C)n2Cc2cccc3ccccc23)CC1 -17.6%, COc1ccc(CN(C)C(=O)Cc2ccsc2)c(OC)c1OC -14.4%, COc1ccc(NC(=O)C2Cc3c(-c4ccc(Cl)cc4)ccnc3O2)cc1 (stereo not drawn) 1.68%, Cc1ccc(F)c(NC(=O)CCc2ccccc2)c1 -9.88%, CCC(=O)N1CCC(C)(C(=O)Nc2cc(OC)c(OC)c(OC)c2)C1 (stereo not drawn) 4.76%, CCc1nc2c(OCCc3cccc(OC)c3)cccn2c1N(C)C(=O)c1ccc(C)cc1 -4.74%, CC(=O)c1nn(-c2ccccc2)c(=Nc2ccccc2)cc1C -4.39%, CCCCCCCCCCOC(=O)Cn1c(COc2ccc(C)cc2)[n+](C)c2ccccc21 -18.7%, CC(C)(C)c1ccc(C(CC(=O)O)NS(=O)(=O)Cc2ccccc2)cc1 (stereo not drawn) -2.95%, COc1cccc(-c2cnc3c(NC(C)=O)cc(-c4cccc(NC(C)=O)c4)cn23)c1 -1.26%, C#CCN(C[C@H]1[C@H](OC(=O)NC2CCCC2)[C@H](OC(=O)NC2CCCC2)C[C@H]2C(=O)N(c3ccccc3)C(=O)[C@@H]12)S(=O)(=O)c1ccc(C)cc1 -0.644%, Cn1c(Cn2nnc3ccccc32)nnc1SCC(=O)c1ccccc1F -9.05%, Cc1c(C#N)c(NC(=O)c2ccccc2)n(Cc2ccccc2)c1C -4.49%, Nc1cccc(-c2cncc(N3CCN(Cc4ccccn4)CC3)n2)c1 -6.49%, O=C(c1cc(-c2ccc(Cl)cc2)on1)N1CCN(c2ccccc2)CC1 -5.98%, CCOC1=C2[C@@H](CN(S(=O)(=O)c3ccc(C)cc3)[C@H]2c2ccccc2F)[C@H]2C(=O)N(Cc3ccccc3)C(=O)[C@H]2C1 -14.5%, COc1ccccc1-c1n[nH]nc1C1=CC(=O)CC(C)(C)C1 -7.34%, C=CCn1c(=S)[nH]c2nc3c(cc2c1=O)COC(C)(C)C3 1.98%, Cc1sc2nc(-c3ccccc3F)oc(=O)c2c1C -3.03%, CC1CCN(c2oc(-c3ccccc3F)nc2C#N)CC1 1.03%, COCCCn1c(C(=O)NC2CCCCC2)cc2c(=O)n3cccc(C)c3nc21 -6.64%, CCOC(=O)C(=Cc1ccccc1)C(=O)c1ccccc1 -10.7%, CCCS(=O)(=O)NC(=O)C1(C)CCCN(C(=O)c2ccnc(Cl)c2)C1 (stereo not drawn) 3.92%
